Results reported in PubChem BioAssay (NCI).
“And” between values parts separate entries of the source, which are not always exact repeats. Equal values may be shown once. About 83,000 compounds went through this panel and 20% of them were active in at least one assay; those are over-represented in the sample as a whole.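 Treatment: one concentration, 48 hours, 96-well format. Scoring: percent growth, with anything below 10 considered active.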 The source made the active and inactive calls.

Tests used:
Assay in all cases: NCI-60 one-dose screen, 48 h (100 = growth as untreated, 0 = no growth, -100 = all killed)
Conditions in all cases: 10 µM unless noted
[1] = system: T-47D breast
[2] = system: MDA-MB-435 melanoma
[3] = system: SW-620 colon
[4] = system: MCF7 breast
[5] = system: KM12 colon
[6] = system: BT-549 breast
[7] = system: HCT-116 colon
[8] = system: HCC-2998 colon

Structure (SMILES)	growth [1]	growth [2]	growth [3]	growth [4]	growth [5]	growth [6]	growth [7]	growth [8]
O=S(=O)(c1ccc(O)cc1)c1ccccc1O	102% (inactive)	110% (inactive)	106% (inactive)	104% (inactive)	107% (inactive)			
Cc1cc(N)ccc1N		116% (inactive)	96.6% (inactive)	92.2% (inactive)	104% (inactive)	90.4% (inactive)	91.8% (inactive)	93.2% (inactive)
c1ccc2c(c1)O[As](O[As]1Oc3ccccc3O1)O2	14.3% (inactive)	41.2% (inactive)	25.5% (inactive)	12.7% (inactive)	69.8% (inactive)	17.6% (inactive)	43.1% (inactive)	65.8% (inactive)
CO/N=C1\CC[C@]2(C)[C@H]3CC[C@]4(C)C(=O)CC[C@H]4[C@@H]3C[C@@H]3SC(N)=N[C@@]32C1	84.4% (inactive)		106% (inactive)	89.1% (inactive)	97.7% (inactive)	106% (inactive)	87.2% (inactive)	103% (inactive)
CCOC(=O)c1c(SC)nc(-c2ccc(Cl)cc2)sc1=N				-8.27% [100 µM] (active) and 5.36% [100 µM] (active)				
CC12CCC3C(CCC4CC(O)CCC43C)C1CCC2=O (stereo not given)	113% (inactive)	97.7% (inactive)	109% (inactive)	116% (inactive)	98.9% (inactive)	113% (inactive)	88.6% (inactive)	99.2% (inactive)
C[C@]12CC[C@H]3[C@@H](CC=C4c5nc(N)sc5CC[C@@]43C)[C@@H]1CC[C@@H]2O	92.2% (inactive)	92.9% (inactive)	90.1% (inactive)		102% (inactive)	99.5% (inactive)	92.1% (inactive)	98.4% (inactive)
Nc1nc(=S)nc(N)[nH]1	94.5% (inactive)	105% (inactive)	101% (inactive)	96.5% (inactive)	112% (inactive)	77.8% (inactive)	89.1% (inactive)	92.1% (inactive)
N[C@@H](CCC(=O)CCl)C(=O)O	93% [20 µM] (inactive)	103% [20 µM] (inactive)	97.9% [20 µM] (inactive)	87.9% [20 µM] (inactive)	100% [20 µM] (inactive)	108% [20 µM] (inactive)	104% [20 µM] (inactive)	111% [20 µM] (inactive)
O=C/C=C/c1ccco1	107% (inactive)	106% (inactive)	104% (inactive)	96% (inactive)	97.6% (inactive)	104% (inactive)	90% (inactive)	106% (inactive)
COc1ccc(N)cc1OC	100% (inactive)	103% (inactive)	109% (inactive)	102% (inactive)	100% (inactive)	99.8% (inactive)	103% (inactive)	111% (inactive)
O=c1[nH]c(=O)n(Cl)c(=O)n1Cl	112% (inactive) and 95.3% (inactive)	102% (inactive) and 114% (inactive)	105% (inactive) and 110% (inactive)	108% (inactive) and 86% (inactive)	101% (inactive) and 107% (inactive)	108% (inactive) and 110% (inactive)	113% (inactive) and 99.4% (inactive)	123% (inactive) and 96% (inactive)
COC(=O)C1=CO[C@@H](C)[C@@H]2CN3CCc4c([nH]c5cc(OC)ccc45)[C@@H]3C[C@H]12	93.2% (inactive)		99.9% (inactive)	91.1% (inactive)	109% (inactive)	105% (inactive)	103% (inactive)	
CC1=C2[C@H]3OC(=O)[C@@H](C)[C@@H]3CC[C@@]2(C)C=CC1=O	109% (inactive)	115% (inactive)	108% (inactive)		105% (inactive)		118% (inactive)	
CN(C)c1ccc(C=C2C(=O)NC(=O)NC2=O)cc1	76.1% (inactive)	111% (inactive)	93.4% (inactive)	100% (inactive)	98.9% (inactive)		53.9% (inactive)	
CC(C)CCC1C(=O)NC(=O)NC1=O	78.6% (inactive)	99.7% (inactive)	91.8% (inactive)		98.5% (inactive)	100% (inactive)	98.1% (inactive)	107% (inactive)
O=c1c2ccccc2nc(-c2ccccc2Cl)n1-c1nnc(C(F)(F)F)s1	43.5% (inactive)		37.5% (inactive)	21.4% (inactive)	29.1% (inactive)	22.3% (inactive)	16.8% (inactive)	17.6% (inactive)
CCOC(=O)C1C(c2ccco2)C2(C#N)C(=N)OC1(C)C2(C#N)C#N (stereo not given)				45.1% [100 µM] (inactive) and 0.896% [100 µM] (active)				
